LYP inh 2: LYP (human) phosphatase inhibition; Q9Y2R2; recombinant LYP catalytic domain, DiFMUP fluorescence; inhibition, % at 2 µM; 0.21% of 96,000 active; AID 640;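 active = inhibition at 2 µM at or above a set limit, the screen mean plus 3 SD, cut at about 24% in these data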;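 note: 0% = DMSO with enzyme and 100% = enzyme fully blocked by orthovanadate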
Target sequence (Q9Y2R2 whole entry, looked up, the tested form may be a part): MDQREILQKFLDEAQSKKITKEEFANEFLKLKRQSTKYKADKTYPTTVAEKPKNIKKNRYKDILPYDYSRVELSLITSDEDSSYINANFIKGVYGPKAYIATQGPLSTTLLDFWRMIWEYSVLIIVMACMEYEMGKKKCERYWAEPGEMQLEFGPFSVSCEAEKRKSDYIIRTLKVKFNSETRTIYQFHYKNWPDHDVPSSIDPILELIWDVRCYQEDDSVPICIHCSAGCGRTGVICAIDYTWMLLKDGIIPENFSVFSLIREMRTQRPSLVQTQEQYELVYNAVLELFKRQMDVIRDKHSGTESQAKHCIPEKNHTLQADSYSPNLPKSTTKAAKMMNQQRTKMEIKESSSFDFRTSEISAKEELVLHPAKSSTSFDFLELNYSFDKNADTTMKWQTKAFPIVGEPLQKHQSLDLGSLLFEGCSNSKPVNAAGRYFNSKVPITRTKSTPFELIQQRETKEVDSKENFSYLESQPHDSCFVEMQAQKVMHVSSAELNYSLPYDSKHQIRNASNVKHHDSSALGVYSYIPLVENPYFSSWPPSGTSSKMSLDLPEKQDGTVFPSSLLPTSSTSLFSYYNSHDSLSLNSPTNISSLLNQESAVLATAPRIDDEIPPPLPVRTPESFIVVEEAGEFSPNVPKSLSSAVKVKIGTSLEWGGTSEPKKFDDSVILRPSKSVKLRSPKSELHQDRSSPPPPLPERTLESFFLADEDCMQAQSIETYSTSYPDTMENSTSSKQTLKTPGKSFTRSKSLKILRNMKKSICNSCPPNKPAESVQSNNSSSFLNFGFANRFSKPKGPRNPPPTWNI
Measles CPE: protection of cells from measles virus; Measles virus-infected cells, CPE protection, absorbance; protection (pct of control), % at 4 µM; 1.5% of 140,000 active; in the data active = protection mostly above about 24%, no sharp cut-off; inactive = mostly below about 26%
LYP act: increases human PTPN22 phosphatase activity; Q9Y2R2; 0.11% of 96,000 active; activation, % at 2 µM; recombinant LYP, DiFMUP fluorescence; 0 = plate median, 100 = signal doubled;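 active = activation at 2 µM above a set limit, the mean plus 5 SD, cut at about 37% in these data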
* = called active by the depositor; / = no result given; + = active, no number. In the library only some 1.7% were active in any assay of this set; here they are far more common.

SMILES	LYP inh 2	Measles CPE	LYP act
CCCCCCCCC(=O)N/N=C/c1ccccn1	13	4	-12
CCOC(=O)c1cn(Cc2ccccc2)nn1	/	36	/
CCOC(=O)c1c(NC(=O)CC)sc(C(C)=O)c1C	-2	18	0
CC(C)C[C@H](NC(=O)Nc1cccc(Br)c1)C(=O)O	/	63*	/
Cc1nc(C(=O)N(C)C)nn1-c1cc(Cl)ccc1Cl	10	7	-4
Cc1nn(-c2ccc(F)cc2)c(C)c1NS(=O)(=O)c1ccc(Cl)cc1	-11	20	7
COc1ccc(NC(=O)c2ccc(CN(c3cc(Cl)ccc3C)S(=O)(=O)c3ccccc3)cc2)cc1OC	-3	18	7
CC(C)(C)c1ccc(OCCCNCc2ccccc2)cc1	/	4	/
O=C1c2ccccc2NC2CCCCCN12 (stereo not given)	-8	11	4
CCOC(=O)N1CCN(CC(O)COc2ccccc2C(C)C)CC1 (stereo not given)	3	7	-6
Cc1onc(-c2ccccc2Cl)c1C(=O)NCCN1Cc2ccccc2C1=O	-8	4	5
O=c1c(Cl)c(NCc2ccc(F)cc2)cnn1C12CC3CC(CC(C3)C1)C2	/	36*	/
O=C(NCc1cn2ccsc2n1)c1cccc(C(F)(F)F)c1	4	0	-6
CCN1CCN(C(=O)CN2C(=O)c3cccc4cccc2c34)CC1	4	21	-5
COc1ccc(C(=O)Nc2nc3c(s2)CCCC3)cc1S(=O)(=O)N1CCCc2ccccc21	/	36*	/
CCCCCCOc1ccc(/C=c2\s/c(=C(/C#N)C(=O)NCc3ccco3)n(-c3ccccc3)c2=O)cc1	/	2	/
COc1cc(CNCc2ccccn2)ccc1OCC(=O)NC(C)(C)C	/	31*	/
COc1ccc(C(=O)NC2CCCCCC2)cc1S(=O)(=O)Nc1ccc(Br)cc1	6	32*	-5
O=C(CCCC1=NS(=O)(=O)c2ccccc2N1)N1CCN(c2ccc(Cl)cc2)CC1	/	5	/
O=C(Nc1cc(SCCO)cc([N+](=O)[O-])c1)c1ccco1	/	15	/
O=C1CC(=C(c2ccccc2)c2ccccc2)C(=O)N1CCN1CCN(c2cccc(Cl)c2)CC1	-4	14	-1
Cc1cc(C)nc(N2CCCC(C(=O)NCCc3ccccc3F)C2)n1 (stereo not given)	-6	43*	3
CN(C)c1ccc(C(=O)C(O)c2ccccc2)cc1 (stereo not given)	-2	19	8
CCOC(=O)c1c(-c2ccc(F)cc2)csc1NC(=O)c1c(-c2ccccc2)noc1C	/	67*	/
Cc1cc(C(=O)N/N=C\c2ccc(COc3ccc([N+](=O)[O-])cc3)o2)ccc1[N+](=O)[O-]	-2	4	-2
SMILES	LYP inh 2	Measles CPE	LYP act
CC(C)Cn1cnc2c(c1=O)c1nc3ccccc3nc1n2Cc1ccc2c(c1)OCO2	/	58*	/
O=C(COC(=O)C1c2ccccc2Oc2ccccc21)NC1CCS(=O)(=O)C1 (stereo not given)	3	+	-5
COC(=O)c1c(-c2ccccc2)csc1NC(=O)c1c(-c2ccccc2)noc1C	/	38*	/
O=C(COC(=O)c1n[nH]c2ccccc12)NC(=O)NCc1ccco1	2	25*	-5
Cc1ccc(Nc2nc(CSc3nnc(-c4cccnc4)n3-c3ccccc3C)cs2)cc1	/	53*	/
Cc1nnc(NC(=O)c2ccccc2Br)s1	-1	8	0
COc1cccc2cc(C(=O)N3C(C)CCCC3C)c(=O)oc12 (stereo not given)	-10	19*	11
CCN1CCc2c(C#N)c(N3CCCCC3)nc(NCc3ccccc3)c2C1	-7	0	10
COC(=O)C1C(=O)c2c([nH]c(C(=O)OC3CCCCC3)c2C)CC1C (stereo not given)	/	33*	/
Cc1ccc(C(=O)NNC(=O)CCC(=O)Nc2cccc(Cl)c2C)cc1	/	4	/
CC(=O)c1c(C)[nH]c(C(=O)OCc2nnc(-c3ccccc3)o2)c1C	7	7	-4
COc1ccc(C(=O)NC2CCCCCC2)cc1S(=O)(=O)N1CCCc2ccccc21	1	3	-1
O=C(Nc1ccc(N2CCCCC2)c(Cl)c1)c1ccc2c(c1)OCCO2	36*	23	-34
CCOC(=O)c1ccc(NC(=O)CC2SCCNC2=O)cc1 (stereo not given)	8	35	-9
O=C(Nc1ccccc1SCC1CSc2nc3ccccc3c(=O)n21)c1ccccc1 (stereo not given)	-3	4	7
COc1cccc(/C=C(/C(=O)OCC(=O)NC2CCCC(C)C2C)c2ccccc2)c1 (stereo not given)	/	13	/
CC1(C)CC(=O)C2=C(C1)NC(SCC(=O)Nc1ccccc1)=C(C#N)C2c1ccco1 (stereo not given)	-13	38*	5
CC(c1ccco1)N(Cc1ccco1)C(=O)Nc1ccccc1 (stereo not given)	0	3	2
CCN(CC)C(=O)N1CCn2c(nc3ccccc32)C1	9	20	-9
CC(C)Cn1c2nc3ccccc3nc2c2c(=O)n(CCN3CCOCC3)cnc21	-3	7	1
N/C(=N\OC(=O)COc1ccc(Cl)cc1Cl)c1cccnc1	/	0	/
COc1ccc(-n2ncc3c(Nc4cccc(C)c4)ncnc32)cc1	/	38*	/
Cc1cc(/C=N/n2cnnc2)c(C)n1-c1ccc(OCc2ccccc2F)cc1	-6	0	4
Nc1cc(N)nc(SCC(=O)Nc2ccccc2)n1	-1	6	1
O=C(Cc1cccs1)Nc1cc(SCCO)cc([N+](=O)[O-])c1	/	102*	/
SMILES	LYP inh 2	Measles CPE	LYP act
Cc1nc(-c2ccccc2)cc(N2CCCC2)n1	-7	33*	2
O=C(O)c1ccc(N2Cc3ccccc3C2)cc1O	1	71*	-5
CC(C)(C)NC(=O)Nc1ccc2nccnc2c1	-4	20	2
COc1ccc(/C=C(/NC(=O)/C=C/c2ccccc2)C(=O)N2CCOCC2)cc1	/	11	/
O=C(NC(=S)Nc1ccccc1)c1ccc(-c2ccccc2)cc1	/	6	/
O=C1C2C3C=CC(C3)C2C(=O)N1CCc1ccccc1 (stereo not given)	11	14	-11
COc1ccc2nc(/N=C(\N)NC(=O)N3c4ccccc4Sc4ccccc43)nc(C)c2c1	/	13	/
N#CC(C(=O)NCCc1ccccc1)c1nc2ccccc2nc1N1CCCCC1 (stereo not given)	1	41*	-4
C#CCOCCOCCOCCNc1nc(N2CCN(C(=O)[C@H]([C@@H](C)CC)n3cc(CCCCN)nn3)CC2)nc(N2CCN(C(=O)[C@H](C)n3cc(CCC(=O)O)nn3)CC2)n1	/	4	/
CCOC(=O)C(C(=O)OCC)C(Nc1cccc(Br)c1)c1ccccc1 (stereo not given)	5	31*	-6
COc1cccc2c(=O)n(CC(=O)Nc3ccc(F)cc3F)ccc12	-13	4	12
O=C(Oc1ccc2ccccc2c1Br)N1CCCCCC1	7	47*	-3
O=C(Nc1cccnc1)Nc1ccc(F)c(Cl)c1	0	5	0
O=C(NC(c1ccc(Cl)cc1)c1c(O)ccc2ccccc12)c1ccccc1 (stereo not given)	/	42*	/
CCOC(=O)c1c(NC(=S)Nc2ccccc2)sc2c1CCN(CCc1ccccc1)C2	10	29	-8
COc1cc(CNCc2ccccn2)ccc1OCC(=O)NC1CCCCC1	/	11	/
Cc1cc(C)n(-c2cc(N3CCN(C(=O)c4ccc(C(C)(C)C)cc4)CC3)ccc2[N+](=O)[O-])n1	14	9	-9
Clc1ccc(Cn2nnc(-c3ccc(N4CCOCC4)cc3)n2)cc1	/	16	/
Clc1ccc(-c2cn3cccnc3n2)cc1Cl	-11	20	9
CCc1cccc2c(C=C(C#N)C#N)cn(CC(=O)N3CCCC3)c12	-15	19	17

Bioassay records from PubChem.
